Measured values published in PubChem BioAssay AID1159580 (chemical genetic matrix, 2015).
Where “and” joins values, the source holds several entries; their conditions need not be identical. Equal entries are not always repeated. Among all 5,500 compounds or so, about 2,000 (36%) were called active. Another 18% or so got no clear call; they are omitted. No stated cut-off is given here; in the data, active means normalized growth mostly below about 0.91 (no sharp cut-off); inconclusive means no clear call, values can overlap the other calls; inactive means mostly above about 0.92. The list shows a part of the results.

Test: chemical genetic growth profiling, strain panel (AID 1159580);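 further: tested at 20 µM; growth read once vehicle control cultures reached saturation at 30 °C; 1 = growth at the plate median or of vehicle wells; lower values mean less growth of the strain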
Conditions: S. cerevisiae deletion strains, growth OD

Measured: normalized growth

CN(C)CC/C=C1/c2ccccc2COc2ccccc21
inactive: locus YAL021C, strain ccr4, active compounds read low 0.99 | locus YAL026C, strain drs2, active compounds read low 1.03 | locus YAL030W, strain snc1, active compounds read low 1.02 | locus YBL061C, strain skt5, active compounds read low 1.02 | locus YBR009C, strain hhf1, active compounds read low 1.01 | locus YBR021W, strain FUR4, active compounds read low 0.991 | locus YBR023C, strain chs3, active compounds read low 1.03 | locus YBR171W, strain sec66, active compounds read low 1.05 | locus YBR229C, strain ROT2, active compounds read low 1 | locus YBR231C, strain swc5, active compounds read low 1.04 | locus YBR279W, strain paf1, active compounds read low 1.01 | locus YCL011C, strain gbp2, active compounds read low 1.03 | locus YCL016C, strain dcc1, active compounds read low 1.02 | locus YCL029C, strain bik1, active compounds read low 1.02 | locus YCL069W, strain vba3, active compounds read low 1.03 | locus YCR088W, strain abp1, active compounds read low 1.03 | locus YDL005C, strain med2, active compounds read low 1.05 | locus YDL035C, strain GPR1, active compounds read low 1.03 | locus YDL040C, strain nat1, active compounds read low 1.02 | locus YDL074C, strain BRE1, active compounds read low 1.01 | locus YDL101C, strain DUN1, active compounds read low 1.02 | locus YDL134C, strain PPH21, active compounds read low 1.01 | locus YDL185W, strain tfp1, active compounds read low 1.03 | locus YDL192W, strain arf1, active compounds read low 1.03 | locus YDR001C, strain nth1, active compounds read low 1.01 | locus YDR069C, strain doa4, active compounds read low 1.02 | locus YDR101C, strain arx1, active compounds read low 0.992 | locus YDR137W, strain rgp1, active compounds read low 1.14 | locus YDR159W, strain sac3, active compounds read low 1.05 | locus YDR162C, strain NBP2, active compounds read low 1.02 | locus YDR195W, strain ref2 1.05 | locus YDR297W, strain sur2, active compounds read low 1.03 | locus YDR318W, strain mcm21, active compounds read low 1.02 | locus YDR334W, strain swr1, active compounds read low 1.02 | locus YDR335W, strain msn5, active compounds read low 1.02 | locus YDR388W, active compounds read low 1.03 | locus YDR392W, strain spt3, active compounds read low 0.987 | locus YDR502C, strain sam2, active compounds read low 1.02 | locus YEL003W, strain gim4, active compounds read low 1.03 | locus YEL037C, strain rad23, active compounds read low 1.02 | locus YEL061C, strain CIN8 (second series), active compounds read low 1.02 | locus YEL061C, strain CIN8, active compounds read low 1.01 | locus YER015W, strain faa2, active compounds read low 0.977 | locus YER016W, strain bim1, active compounds read low 1.01 | locus YER110C, active compounds read low 1.02 | locus YER111C, strain swi4, active compounds read low 1.03 | locus YER155C, strain BEM2 (second series), active compounds read low 1.01 | locus YER155C, strain BEM2, active compounds read low 1.01 | locus YER167W, strain BCK2, active compounds read low 1.01 | locus YFR010W, strain ubp6, active compounds read low 1.02 | locus YGL078C, strain dbp3, active compounds read low 1.01 | locus YGL086W, strain mad1, active compounds read low 1 | locus YGL167C, strain pmr1, active compounds read low 1.03 | locus YGL173C, strain kem1, active compounds read low 1.03 | locus YGL227W, strain vid30, active compounds read low 1.01 | locus YGL240W, strain doc1, active compounds read low 1 | locus YGL248W, strain PDE1, active compounds read low 1 | locus YGL253W, strain hxk2, active compounds read low 1.02 | locus YGR078C, strain PAC10, active compounds read low 1.01 | locus YGR135W, strain pre9, active compounds read low 1.03 | locus YGR229C, strain SMI1, active compounds read low 1.02 | locus YGR252W, strain gcn5, active compounds read low 0.972 | locus YHR013C, strain ard1, active compounds read low 0.983 | locus YHR027C, strain rpn1, active compounds read low 0.983 | locus YHR030C, strain SLT2, active compounds read low 1.02 and 1.03 | locus YHR079C, strain IRE1 (second series), active compounds read low 1.03 | locus YHR079C, strain IRE1, active compounds read low 1.06 | locus YHR094C, strain hxt1, active compounds read low 1.01 | locus YHR129C, strain ARP1, active compounds read low 1.01 | locus YHR142W, strain chs7, active compounds read low 1.02 | locus YHR200W, strain rpn10, active compounds read low 1.04 | locus YIL066C, strain RNR3, active compounds read low 1.02 | locus YIL073C, strain SPO22, active compounds read low 1.11 | locus YIL125W, strain kgd1, active compounds read low 1.01 | locus YIR030C, strain dcg1, active compounds read low 1.01 | locus YJL092W, strain hpr5, active compounds read low 1.03 | locus YJL095W, strain BCK1 (second series), active compounds read low 1.03 | locus YJL095W, strain BCK1, active compounds read low 0.992 and 1.03 | locus YJL115W, strain asf1, active compounds read low 1.03 | locus YJL129C, strain trk1, active compounds read low 1.06 | locus YJL134W, strain LCB3, active compounds read low 1.01 | locus YJL154C, strain vps35, active compounds read low 1.02 | locus YJL164C, strain tpk1, active compounds read low 1.02 | locus YJL166W, strain qcr8, active compounds read low 1.01 | locus YJL168C, strain set2, active compounds read low 1.01 | locus YJL187C, strain SWE1 (second series), active compounds read low 1.01 | locus YJR043C, strain POL32, active compounds read low 1.01 | locus YJR066W, strain TOR1, active compounds read low 0.931 | locus YKL009W, strain mrt4, active compounds read low 1.03
